FMDV inh: antivirals against foot and mouth disease virus; 1.2% of 410,000 active; Potency, µM (top dose mostly 57.9 µM), for the others: at the highest dose activity change, negative = inhibition, usual class: inhibitors; FMDV antiviral cell-based qHTS; AID 1159524; calls by dose curve; tested in HEK293T cells; further: read-out not given here; potency means the concentration at half of the fitted maximal effect; nearly all actives have a fitted effect of over 45% in size
Marburg entry inh: inhibitors of Marburg virus binding or cell entry. 1.8% of 300,000 active. Potency, µM (series often up to 37.8 µM), for the others: at the highest dose activity change, negative = inhibition, usual class: inhibitors. AID 540276. Marburg virus pseudotyped entry inhibition, cell reporter; calls by dose curve; tested in HEK293 cells; further: potency means the concentration at half of the fitted maximal effect
Lassa entry inh: blocks Lassa virus binding to or entry into cells. Potency, µM (highest dose often 37.9 µM), inactives show at the top dose activity change, negative = inhibition, most hits filed as inhibitors. 1.2% of 300,000 active. Lassa virus pseudotype entry inhibition, cell reporter; calls by dose curve; tested in HEK293 cells; further: potency means the concentration at half of the fitted maximal effect; nearly all actives have a fitted effect of over 50% in size
HCMV inh: blocks human cytomegalovirus replication; activity change, negative = inhibition, % at 57.5 µM; 4.5% of 410,000 active; HFF cells, HCMV-luciferase reporter, 72 h; hits give low values; AID 1259415; in the data active means activity change below about -60%; inconclusive means no clear call, values can overlap the other calls; inactive means above about -39%
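Two compound doses tested in HFFs infected with HCMV-luciferase, MOI 1 PFU/cell, 72 h at 37C. Lysate luminescence read with OneGlo; data normalized against buffer-only and 10uM Salinomycin inhibitor controls.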
* marks the source's active call; other numbers are inactive results; [ ] = dose if it differs, or a comment. Hits are enriched below; roughly 6.2% of the tested compounds scored in any of these assays. On the % scale 0 is the no-effect control and ±100 the full control effect.

CCOc1ccc(C2C(=O)N(C3CCCCCC3)CC(=O)N2Cc2ccc(C)cc2)cc1OC (configuration not stated) was read as FMDV inh -14%, Lassa entry inh inconclusive and HCMV inh inconclusive.
Cc1c(C)n(Cc2ccc(F)cc2)c2ccc(C(=O)NCc3ccco3)cc12 was read as FMDV inh -3%, Lassa entry inh -5%[46.1 µM] and HCMV inh 0.
Cc1ccc(CSc2nc3ccccc3c(=O)n2C)cc1 was read as FMDV inh inconclusive, Marburg entry inh inconclusive, Lassa entry inh -15% and HCMV inh -65*.
CCN(CC)CCOCCOC(=O)C(CC)(CC)c1ccccc1 was read as FMDV inh -11%, Marburg entry inh -71%, Lassa entry inh inconclusive and HCMV inh 17.
For Cc1c(C(=O)NCCc2cccnc2)cnn1-c1nccc(-c2ccccc2F)n1 the results were FMDV inh 12%.
For CN(CCO)C(=O)c1cn(C2CCN(Cc3cccc4ccccc34)CC2)nn1 the results were FMDV inh -14%.
Screening Cc1ccc(C)n1-c1nnc(N2CCCC(C(=O)NCc3cccc(F)c3)C2)s1 (configuration not stated) returned FMDV inh -11%, Marburg entry inh -30%[46.1 µM], Lassa entry inh -11%[46.1 µM] and HCMV inh -34.
For O=C(NCC(c1ccc(Cl)cc1)N1CCCCC1)c1ccc(F)cc1 (configuration not stated) the results were FMDV inh -3%, Marburg entry inh 2.8µM*, Lassa entry inh -26%[46.1 µM] and HCMV inh 3.
Screening Cc1c2oc3c(C)ccc(C(=O)N[C@@H]4C(=O)N[C@@H](C(C)C)C(=O)N5CCC[C@@H]5C(=O)N(C)CC(=O)N(C)[C@@H](C(C)C)C(=O)O[C@H]4C)c3nc-2c(C(=O)N[C@@H]2C(=O)N[C@@H](C(C)C)C(=O)N3CCC[C@@H]3C(=O)N(C)CC(=O)N(C)[C@@H](C(C)C)C(=O)O[C@H]2C)c(N)c1=O returned FMDV inh -2%.
`Cc1ccc(S(=O)(=O)N(C)C)cc1NC(=O)C(C)N(C)Cc1sccc1C` (configuration not stated) gave FMDV inh 16µM*, Marburg entry inh inconclusive and HCMV inh -61*.
`CCOC(=O)c1sc(N2C(=O)c3oc4ccccc4c(=O)c3C2c2ccc(C(C)(C)C)cc2)nc1C` (configuration not stated) gave FMDV inh 3%, Marburg entry inh 15%[46.1 µM], Lassa entry inh -3%[46.1 µM] and HCMV inh 7.
`Cc1cc(N(CCCl)CCCl)ccc1C=Cc1ccncn1` gave FMDV inh -27%, Marburg entry inh 4µM*, Lassa entry inh inconclusive and HCMV inh inconclusive.
For CCc1cc2c(=O)c(-c3ccc4c(c3)OCCO4)coc2c(CN2CCCCC2C)c1O (configuration not stated) the results were FMDV inh -19%, Marburg entry inh inconclusive, Lassa entry inh inconclusive and HCMV inh -62*.
`COc1ccc(CNC(=O)/C=C/c2ccco2)cc1OC` gave FMDV inh -8%, Marburg entry inh -3%[46.1 µM], Lassa entry inh 1% and HCMV inh -89*.
`Cc1cn([C@H]2C[C@H](O)[C@@H](/C=C/C(=O)NCc3ccc(N(C)C)cc3)O2)c(=O)[nH]c1=O` gave FMDV inh -17% and HCMV inh 39.
`C[C@@H]1C=CCCO[C@]12C(=O)N(Cc1ccccc1C(F)(F)F)c1ccccc12` gave Marburg entry inh -12%[14.2 µM] and HCMV inh inconclusive.
`COc1ccccc1OCCC(=O)O` gave FMDV inh -9%, Marburg entry inh 1%[46.1 µM], Lassa entry inh 25%[46.1 µM] and HCMV inh -91*.
`Cc1ccc(NC(=O)CCC(=O)c2cccs2)cc1F` gave FMDV inh -10%, Marburg entry inh 19%[46.1 µM], Lassa entry inh 2% and HCMV inh -64*.
For CC(C)=CCCC(C)=CCN1C(=O)[C@]2(O[C@H](COc3ccccc3)CC3=CCCC32)c2c(Br)cccc21 (some centres not stated) the results were Marburg entry inh -3%[14.2 µM].
Cc1ccc(C(=O)NCC(c2ccc(Cl)cc2)N2CCCCC2)cc1 (configuration not stated) was read as FMDV inh -20%, Marburg entry inh inconclusive, Lassa entry inh -1%[46.1 µM] and HCMV inh -5.
Screening CCOc1ccc(NC(=O)CN2CCCN(Cc3cc(C)ccc3C)S2(=O)=O)cc1 returned FMDV inh 0%, Marburg entry inh 4%[46.1 µM], Lassa entry inh -3%[46.1 µM] and HCMV inh inconclusive.
CCC1C(=O)NCCN1Cc1ccc2c(c1)CN(Cc1ccc(OC)cc1OC)CCO2 (configuration not stated) was read as FMDV inh -9%.
Screening CCC(Sc1nnc(C)n2c1cc1sccc12)C(=O)Nc1ccccc1F (configuration not stated) returned FMDV inh -27%, Lassa entry inh -10%[46.1 µM] and HCMV inh -64*.
Screening O=C(NNc1nc2ccc(F)cc2s1)c1cccc(F)c1 returned FMDV inh 6%, Marburg entry inh 11µM*, Lassa entry inh inconclusive and HCMV inh -81*.
For Nc1ccc(Nc2nc(-c3ccncc3)cs2)cc1 the results were FMDV inh 15%, Marburg entry inh inconclusive, Lassa entry inh inconclusive and HCMV inh -99*.
`O=C(OCn1ncc(Br)c(Br)c1=O)c1ccc(F)cc1` gave FMDV inh 14µM*, Marburg entry inh 5.6µM* and Lassa entry inh 13µM*.
CCc1ccc2oc(-c3cc(N=Cc4cccc(OC)c4O)ccc3O)nc2c1 was read as FMDV inh -43%, Marburg entry inh inconclusive and Lassa entry inh 6.5µM*.
CCN(CC)c1ccc([N+](=O)[O-])cc1/C=N/NC(=O)CC#N was read as FMDV inh -25%, Marburg entry inh 4%, Lassa entry inh -5% and HCMV inh -22.
For CCN(CCC#N)c1ccc(/C=N/Nc2nc(C)cc(=O)[nH]2)c(C)c1 the results were FMDV inh -1%, Marburg entry inh 13%[46.1 µM], Lassa entry inh 12%[46.1 µM] and HCMV inh -2.
Cc1c(C)n(Cc2ccccc2)c2ncnc(N)c12 was read as FMDV inh 0%, Marburg entry inh -11%, Lassa entry inh -4% and HCMV inh -60*.
`O=c1oc2ccccc2n1Cc1cccc(F)c1` gave FMDV inh 3% and HCMV inh inconclusive.
Screening O=c1onc(-c2ccccc2)n1Cc1ccc([N+](=O)[O-])cc1 returned FMDV inh -11% and HCMV inh -75*.
O=C(NCc1nc2ccccc2[nH]1)c1c(F)cccc1F was read as FMDV inh 5%, Marburg entry inh -2%[46.1 µM], Lassa entry inh inconclusive and HCMV inh -1.
For CC[C@H](OC(C)=O)C(C[C@H](C)N(C)C)(c1ccccc1)c1ccccc1 the results were FMDV inh -23% and HCMV inh -86*.
Screening CCOC(=O)C1CCCN(C2=NC(=O)/C(=C/c3ccc(N(C)C)cc3)S2)C1 (configuration not stated) returned FMDV inh 27%, Marburg entry inh -11%[46.1 µM], Lassa entry inh inconclusive and HCMV inh 23.
`COCCNC(=O)C(C)(C)n1cc(-c2ccc(OC)c(OC)c2)cn1` gave HCMV inh 5.

Source: PubChem BioAssay (National Center for Advancing Translational Sciences (NCATS))
